The structures appear in SMILES notation. Records with an inconclusive call do not appear. Calls of active or inactive are those of the source. Unless noted, calls come from the whole dose curve; as a rule, active = well fitted curve in the direction sought with a large enough effect in the repeat runs; inconclusive = weak or mixed curves; inactive = no such curve, though single readings can be large; an effect the other way counts as inactive or inconclusive.

The target of test [1] is Estrogen receptor (Homo sapiens) (UniProt P03372). Nature of the test: qHTS assay to identify small molecule antagonists of the estrogen receptor alpha (ER-alpha) signaling pathway using the BG1 cell line in the presence of 0.1 nM 17-beta-estradiol (AID 1259244). Note: nearly all actives have a fitted effect of over 50% in size. An outline of the steps: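 Estradiol at 0.1 nM (final) stimulates the endogenous ER-alpha of VM7Luc4E2 cells carrying an ERE-driven luciferase; compounds are co-incubated 22 h at 37C and luciferase output quantified by luminescence.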
Background: In qHTS, concentration-response curves come from the screen itself.

Test [2] can be described thus: qHTS assay to identify small molecule HDAC inhibitors (AID 1259364).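 Note: wild-type HCT-116 cells with endogenous class I/II HDAC activity; top concentration of the series differs between compounds; nearly all actives have a fitted effect of over 45% in size.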 An outline of the steps: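 Read-out: luminescence of HDAC-Glo I/II reagent, 30 min RT, reflecting class I/II deacetylase activity in whole HCT-116 cells pre-exposed 2 h to DMSO-dissolved compounds.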
Test [3] in a line: qHTS assay to identify small molecule HDAC inhibitors - cell viability counter screen (AID 1259365). Note: series mostly up to about 92 µM; nearly all actives have a fitted effect of over 50% in size. The method in brief: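 Wild-type HCT-116 cells, 1,500/well, cultured overnight, then compound-treated 2 h at 37 C. Viability measured as ATP luminescence with CellTiter-Glo after 30 min at room temperature.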
Test [4] can be described thus: qHTS assay to identify small molecule agonists of the sonic hedgehog signaling (Shh) pathway - cell viability counter screen (AID 1259366). Note: nearly all actives have a fitted effect of over 50% in size. The method in brief: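 NIH/3T3-derived Gli1-Luc reporter cells, 2,000 per well, received compound after 4 h and were treated about 23 h at 37C. Viability measured in the same wells by CellTiter-Fluor fluorescence after 1 h.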
Test [5] is described as follows: qHTS assay to identify small molecule antagonists of the sonic hedgehog signaling (Shh) pathway - cell viability counter screen (AID 1259367). Note: nearly all actives have a fitted effect of over 55% in size. An outline of the steps:
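NIH/3T3-derived Gli1-Luc reporter cells (2,000 per well) rested 4 hr at 37 C, then received DMSO compounds plus conditioned medium. After 23 hr of treatment, CellTiter-Fluor was added for 1 hr at 37C and fluorescence read.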

Test [6] in a line: qHTS assay to identify small molecule agonists of the sonic hedgehog signaling (Shh) pathway (AID 1259368; calls by dose curve;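 note: NIH/3T3-derived 3T3Gli1-Luc cells carrying a stable Gli1-driven firefly luciferase reporter; series mostly up to about 92 µM; nearly all actives have a fitted effect of over 15% in size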). The method in brief:
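A Gli1 transcriptional response element controlled firefly luciferase in 3T3Gli1-Luc cells. Compounds and a positive control were added 4 hr after plating, and cells were incubated a further 24 hr at 37 C before luminescence detection.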

Test [7] is described as follows: qHTS assay to identify small molecule antagonists of the sonic hedgehog signaling (Shh) pathway (AID 1259369; calls by dose curve; note: nearly all actives have a fitted effect of over 45% in size; note: potency is the fitted concentration of half-maximal effect). An outline of the steps:
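For antagonist detection, the reporter line received test compounds together with conditioned medium, incubated 24hr at 37 C, 5% CO2, then luminescence was recorded following 30min room-temperature luciferase reagent incubation.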

For test [8], the target named is Estrogen receptor beta (Homo sapiens) (UniProt Q92731). Briefly: qHTS assay to identify small molecule agonists of the estrogen receptor beta (ER-beta) signaling pathway (AID 1259377; active = well fitted activation curve with a large enough effect in the signal ratio in the repeat runs, not every such curve was filed as active; the % refers to the signal ratio). An outline of the steps:
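ER-beta-UAS-bla HEK293T cells in medium with 2% charcoal-stripped FBS were exposed to compounds for 16 h at 37C. Beta-lactamase reporter activity was read as fluorescence after 2 h with LiveBLAzer B/G FRET substrate at room temperature.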

The nature of test [9]: qHTS assay to identify small molecule agonists of the androgen receptor (AR) signaling pathway in the presence of an antagonist - cell viability counter screen (AID 1259379).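 Note: MDA-kb2 human breast cancer cells carrying an MMTV luciferase reporter; series mostly up to about 92 µM; nearly all actives have a fitted effect of over 25% in size.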 The method in brief: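 Seed MDA-kb2 at 3,000 cells/well; incubate 5 hr, 37C, 0% CO2. Add nilutamide to 3.0uM final, then pin compounds at 15 concentrations. Incubate 16 hr. Add CellTiter-Fluor at 15 hr, read fluorescence after 1 hr.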

Test [10] is described as follows: qHTS assay to identify small molecule agonists of the estrogen receptor beta (ER-beta) signaling pathway - cell viability counter screen (AID 1259380). Note: nearly all actives have a fitted effect of over 30% in size. The method in brief: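 CellTiter-Glo read, 30 min RT, same wells as bla assay; cells ER-beta-UAS-bla HEK293T; 16 hr compound, 37C; medium 2% charcoal-stripped FBS.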
A short description of test [11]: qHTS assay to identify small molecule antagonists of the estrogen receptor beta (ER-beta) signaling pathway - cell viability counter screen (AID 1259382). Note: series mostly up to about 92 µM; nearly all actives have a fitted effect of over 55% in size. An outline of the steps:
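In this multiplexed counter screen, cells were seeded at 2,000 per well in medium with 2% charcoal-stripped FBS and incubated 6 hr before compound and 1nM final E2 were added. Sixteen hours later, ATP-based luminescence reported viability.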

Test [12] deals with Estrogen receptor (Homo sapiens) (UniProt P03372). Briefly: qHTS assay to identify small molecule agonists of the estrogen receptor alpha (ER-alpha) signaling pathway in the presence of an antagonist (AID 1259383; calls by dose curve; note: top concentration of the series differs between compounds; nearly all actives have a fitted effect of over 15% in size). The method in brief: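 Stably transfected VM7Luc4E2 reporter cells, kept 5 days in charcoal-stripped serum, received ICI-182,780 at 10.0nM final before compound addition. Following 22hr incubation at 37C and 5% CO2, luciferase signal was read by luminescence.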

Test [13] in a line: qHTS assay to identify small molecule agonists or antagonists of the thyroid stimulating hormone receptor (TSHR) signaling pathway - wild type cell line counter screen (AID 1259384; calls by dose curve). The method in brief: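 Wild-type HEK293 cells were plated 18 h at 37 C/5% CO2, pin-dosed with compound plus Ro20-1724 medium, held 30 min at room temperature, then given cAMP-d2 and anti-cAMP-cryptate; fluorescence was read after 1 h. Fifteen concentrations, triplicate.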

The target of test [14] is Thyrotropin receptor (Homo sapiens) (UniProt P16473). Nature of the test: qHTS assay to identify small molecule antagonists of the thyroid stimulating hormone receptor (TSHR) signaling pathway (AID 1259385; calls by dose curve; note: nearly all actives have a fitted effect of over 20% in size). An outline of the steps: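 TSHR-HEK293 cells were plated and held 18 h at 37C/5% CO2, then given compound plus Ro20-1724 and stimulated with TSH at 1.5 ng/mL final. After 30 min at room temperature, cAMP was detected with cAMP-d2/anti-cAMP-cryptate (1 h) by fluorescence.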

Test [15] can be described thus: qHTS assay to identify small molecule agonists of the estrogen receptor alpha (ER-alpha) signaling pathway in the presence of an antagonist - cell viability counter screen (AID 1259386).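 Note: series mostly up to about 92 µM; cells exposed to compounds for 22 h at 37 °C before the viability read; nearly all actives have a fitted effect of over 30% in size.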 The method in brief:
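Viability counter screen using VM7Luc4E2 (full-length ER-alpha, four ERE-luciferase). The cells were treated with compounds alongside ICI-182,780 10.0nM for 22hr, and live-cell protease fluorescence was quantified with CellTiter-Fluor.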

Test [16] concerns the target Progesterone receptor (Homo sapiens) (UniProt P06401). Briefly: qHTS assay to identify small molecule agonists of the progesterone receptor (PR) signaling pathway (AID 1346784; calls by dose curve; note: nearly all actives have a fitted effect of over 30% in size). An outline of the steps: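 PR-UAS-bla HEK 293T cells (beta-lactamase reporter under UAS) in 2% charcoal-stripped FBS, dosed with 23 nL compound after 6 hr, incubated 16hr at 37C. LiveBLAzer B/G FRET substrate added, fluorescence read after 2 hours.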

Test [17] has the same target. Nature of the test: qHTS assay to identify small molecule antagonists of the progesterone receptor (PR) signaling pathway (AID 1346795; active = well fitted inhibition curve with a large enough effect in the signal ratio in the repeat runs, not every such curve was filed as active; the % refers to the signal ratio). An outline of the steps:
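PR-UAS-bla HEK293T cells with beta-lactamase reporter under UAS control, in 2% charcoal-stripped FBS, treated with compounds plus 1 nM promegestone (R5020, final) for 16 hr at 37C. Read-out: FRET beta-lactamase substrate fluorescence after 2 hr at room temperature.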

Test [18] is described as follows: qHTS assay to identify small molecule antagonists of the progesterone receptor (PR) signaling pathway - cell viability counter screen (AID 1346798). Note: series mostly up to about 92 µM; nearly all actives have a fitted effect of over 50% in size. An outline of the steps:
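PR-UAS-bla HEK293T cells, 3,000/well in 2% charcoal-stripped FBS medium, dosed with compounds plus R5020 agonist and incubated 16 h at 37C. Viability then measured in the same wells by CellTiter-Glo luminescence after 30 min at RT.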

In test [19] the target is Estrogen receptor beta (Homo sapiens) (UniProt Q92731). Nature of the test: qHTS assay to identify small molecule antagonists of the estrogen receptor beta (ER-beta) signaling pathway (AID 1259378; active = well fitted inhibition curve with a large enough effect in the signal ratio in the repeat runs, not every such curve was filed as active; the % refers to the signal ratio). The method in brief: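 ER-beta-UAS-bla HEK293T (GripTite) cells in 2% charcoal-stripped FBS medium were preincubated 6 hr at 37C, dosed with compound, then stimulated with 1 nM E2 (final) for 16 hr; beta-lactamase reporter read by B/G FRET fluorescence after 2 hr substrate loading.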

The target in test [20] is Androgen receptor (Homo sapiens) (UniProt P10275). Nature of the test: qHTS assay to identify small molecule agonists of the androgen receptor (AR) signaling pathway in the presence of an antagonist (AID 1259381; calls by dose curve; note: nearly all actives have a fitted effect of over 15% in size). An outline of the steps: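 Test compounds at 15 concentrations were incubated for 16hr with MDA-kb2 reporter cells in presence of 3.0uM nilutamide (final). Signal: ONE-Glo luciferase luminescence.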
Chain of Androgen receptor (Homo sapiens) (P10275 whole entry, looked up): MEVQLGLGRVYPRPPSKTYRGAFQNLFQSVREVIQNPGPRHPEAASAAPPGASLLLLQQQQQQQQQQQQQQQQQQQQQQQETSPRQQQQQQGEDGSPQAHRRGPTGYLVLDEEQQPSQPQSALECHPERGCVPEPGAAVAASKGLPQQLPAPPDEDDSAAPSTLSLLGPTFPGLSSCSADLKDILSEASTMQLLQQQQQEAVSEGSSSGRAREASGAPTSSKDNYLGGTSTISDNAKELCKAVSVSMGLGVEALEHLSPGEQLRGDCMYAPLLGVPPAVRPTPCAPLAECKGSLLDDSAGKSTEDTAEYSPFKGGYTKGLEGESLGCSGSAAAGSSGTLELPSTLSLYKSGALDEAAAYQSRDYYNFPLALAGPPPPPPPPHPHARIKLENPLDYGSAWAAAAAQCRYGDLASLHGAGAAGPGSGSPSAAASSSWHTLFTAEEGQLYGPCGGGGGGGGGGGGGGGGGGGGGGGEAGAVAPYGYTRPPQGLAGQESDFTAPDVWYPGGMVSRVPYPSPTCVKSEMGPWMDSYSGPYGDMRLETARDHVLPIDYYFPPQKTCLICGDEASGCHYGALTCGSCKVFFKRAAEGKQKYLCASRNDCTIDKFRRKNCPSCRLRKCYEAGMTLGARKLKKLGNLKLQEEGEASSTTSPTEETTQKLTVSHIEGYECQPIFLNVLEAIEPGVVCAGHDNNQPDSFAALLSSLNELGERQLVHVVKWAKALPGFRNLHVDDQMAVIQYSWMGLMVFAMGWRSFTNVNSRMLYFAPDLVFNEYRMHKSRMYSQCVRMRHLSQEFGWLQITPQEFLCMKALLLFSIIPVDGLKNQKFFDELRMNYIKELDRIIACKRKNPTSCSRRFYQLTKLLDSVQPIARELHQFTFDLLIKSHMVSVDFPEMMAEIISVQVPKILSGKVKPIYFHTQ

Chain of Progesterone receptor (Homo sapiens) (P06401 whole entry, looked up): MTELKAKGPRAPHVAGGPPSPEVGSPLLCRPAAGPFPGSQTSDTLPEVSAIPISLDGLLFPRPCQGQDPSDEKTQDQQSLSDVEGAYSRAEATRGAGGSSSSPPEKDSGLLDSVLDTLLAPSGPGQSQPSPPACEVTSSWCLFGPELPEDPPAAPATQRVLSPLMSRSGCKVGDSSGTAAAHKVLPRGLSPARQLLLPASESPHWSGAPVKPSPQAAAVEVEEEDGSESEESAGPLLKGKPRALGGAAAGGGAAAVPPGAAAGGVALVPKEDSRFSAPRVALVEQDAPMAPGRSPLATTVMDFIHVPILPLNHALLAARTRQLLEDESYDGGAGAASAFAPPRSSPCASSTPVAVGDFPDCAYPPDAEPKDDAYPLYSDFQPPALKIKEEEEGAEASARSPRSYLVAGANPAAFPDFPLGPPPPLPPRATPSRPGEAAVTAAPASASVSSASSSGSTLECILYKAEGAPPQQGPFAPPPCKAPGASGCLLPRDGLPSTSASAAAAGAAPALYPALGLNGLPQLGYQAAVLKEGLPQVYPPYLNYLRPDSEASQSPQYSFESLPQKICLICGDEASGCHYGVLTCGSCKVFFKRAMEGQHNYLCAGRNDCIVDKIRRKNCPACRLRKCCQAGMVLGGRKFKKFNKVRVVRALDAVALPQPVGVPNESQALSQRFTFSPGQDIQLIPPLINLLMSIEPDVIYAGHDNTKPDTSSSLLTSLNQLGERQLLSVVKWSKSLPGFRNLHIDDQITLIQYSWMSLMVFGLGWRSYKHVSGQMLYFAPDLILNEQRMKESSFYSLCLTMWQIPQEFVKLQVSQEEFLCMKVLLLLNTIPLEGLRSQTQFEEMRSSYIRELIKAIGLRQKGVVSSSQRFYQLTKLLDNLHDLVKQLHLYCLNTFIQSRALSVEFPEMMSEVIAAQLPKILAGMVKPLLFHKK
Chain of Estrogen receptor beta (Homo sapiens) (Q92731 whole entry, looked up): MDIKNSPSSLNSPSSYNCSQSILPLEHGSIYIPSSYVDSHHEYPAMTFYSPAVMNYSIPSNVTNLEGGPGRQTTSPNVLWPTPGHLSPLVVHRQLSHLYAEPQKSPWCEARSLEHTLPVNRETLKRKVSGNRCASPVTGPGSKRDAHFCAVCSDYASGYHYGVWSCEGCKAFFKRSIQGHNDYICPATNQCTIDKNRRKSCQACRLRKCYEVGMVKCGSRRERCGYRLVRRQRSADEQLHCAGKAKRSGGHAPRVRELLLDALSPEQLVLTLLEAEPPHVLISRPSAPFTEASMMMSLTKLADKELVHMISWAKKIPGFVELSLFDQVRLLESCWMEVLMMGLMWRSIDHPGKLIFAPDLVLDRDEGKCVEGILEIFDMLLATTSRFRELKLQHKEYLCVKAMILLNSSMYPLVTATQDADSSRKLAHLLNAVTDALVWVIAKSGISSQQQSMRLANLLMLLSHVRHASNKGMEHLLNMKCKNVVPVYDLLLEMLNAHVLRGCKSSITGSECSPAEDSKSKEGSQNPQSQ
Chain of Thyrotropin receptor (Homo sapiens) (P16473 whole entry, looked up): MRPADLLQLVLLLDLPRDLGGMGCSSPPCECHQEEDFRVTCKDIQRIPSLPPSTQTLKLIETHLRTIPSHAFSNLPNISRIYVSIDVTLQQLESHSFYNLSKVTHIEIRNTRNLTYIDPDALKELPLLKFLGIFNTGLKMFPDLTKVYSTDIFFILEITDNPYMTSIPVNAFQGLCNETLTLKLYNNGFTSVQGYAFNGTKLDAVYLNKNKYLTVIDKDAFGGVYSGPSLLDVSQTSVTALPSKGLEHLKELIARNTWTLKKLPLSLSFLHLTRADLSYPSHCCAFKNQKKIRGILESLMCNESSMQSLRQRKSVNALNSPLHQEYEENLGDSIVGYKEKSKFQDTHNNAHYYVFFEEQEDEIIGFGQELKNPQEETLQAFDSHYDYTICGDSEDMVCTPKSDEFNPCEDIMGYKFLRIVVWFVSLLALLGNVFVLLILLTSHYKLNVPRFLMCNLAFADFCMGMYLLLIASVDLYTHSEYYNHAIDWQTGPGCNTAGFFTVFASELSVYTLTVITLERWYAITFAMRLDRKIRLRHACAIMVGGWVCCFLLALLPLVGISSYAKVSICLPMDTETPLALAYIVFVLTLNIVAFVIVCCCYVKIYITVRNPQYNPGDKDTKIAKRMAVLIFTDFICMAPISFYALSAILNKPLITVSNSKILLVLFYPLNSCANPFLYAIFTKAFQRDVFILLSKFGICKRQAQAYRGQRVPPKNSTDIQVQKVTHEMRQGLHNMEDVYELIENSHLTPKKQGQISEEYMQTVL
Chain of Estrogen receptor (Homo sapiens) (P03372 whole entry, looked up): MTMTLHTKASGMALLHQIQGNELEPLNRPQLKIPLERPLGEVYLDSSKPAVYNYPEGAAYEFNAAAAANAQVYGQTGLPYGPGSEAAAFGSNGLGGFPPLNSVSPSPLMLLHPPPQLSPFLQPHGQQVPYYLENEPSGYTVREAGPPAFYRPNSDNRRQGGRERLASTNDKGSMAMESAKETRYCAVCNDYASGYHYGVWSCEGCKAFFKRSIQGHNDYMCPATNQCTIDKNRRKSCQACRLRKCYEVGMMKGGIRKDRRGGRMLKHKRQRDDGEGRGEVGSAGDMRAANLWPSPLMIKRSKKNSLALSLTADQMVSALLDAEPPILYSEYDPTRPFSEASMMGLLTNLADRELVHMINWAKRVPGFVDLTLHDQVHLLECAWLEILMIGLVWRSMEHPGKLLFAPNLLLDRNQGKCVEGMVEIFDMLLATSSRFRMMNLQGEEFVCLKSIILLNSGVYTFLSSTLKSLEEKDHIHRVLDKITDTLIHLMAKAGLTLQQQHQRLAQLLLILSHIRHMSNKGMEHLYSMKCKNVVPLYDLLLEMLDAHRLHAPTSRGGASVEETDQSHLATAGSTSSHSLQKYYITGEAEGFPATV

As to `CC(C)(C)OOC(C)(C)C`, the Potency entry in [1], in [2], in test [4], in test [5], in [7] and in [8] was “inactive” throughout. Moreover, the Potency entry in test [10], in test [11], in test [12], in test [14], in test [17] and in test [18] was “inactive” throughout. In addition, the call in test [3], in [6], in test [9], in [13], in test [15] and in test [16] was inactive.
Turning to `c1ccc(-c2ccccc2)cc1`, the Potency result in [1], in test [2], in test [4], in [5], in test [7] and in test [8] was “inactive” each time. The Potency entry in [10], in [11], in [12], in test [14] and in test [18] was “inactive” in each case. Also, the molecule was called inactive in test [3], in test [6], in test [19], in test [9], in [20] and in test [15]. In addition, in test [16], the result was inactive.
With `CC(C#N)CCC#N` (stereo unspecified), the Potency result in test [1], in [2], in [4], in [5], in test [7] and in test [8] was “inactive” in each case. The Potency entry in [10], in test [11], in test [12], in test [14], in test [17] and in test [18] was “inactive” throughout. The outcome in [3], in [6], in test [19], in [9], in test [13] and in [15] was inactive. In test [16], the molecule was classed as inactive.
Take `[O-][Cl+2]([O-])O`: the Potency result in test [1], in test [2], in [4], in test [5], in test [7] and in test [8] was “inactive” each time. The Potency entry in test [10], in test [11], in test [12], in [14], in test [17] and in [18] was “inactive” each time. Besides, the molecule was called inactive in test [3], in test [6], in test [9], in test [13], in test [15] and in [16].
Take `O=Cc1cccc(Oc2ccccc2)c1`: the Potency result in test [1], in test [2], in test [4], in [5], in test [7] and in test [8] was “inactive” throughout. Besides, the Potency result in [10], in test [11], in [12], in test [14], in [17] and in [18] was “inactive” throughout. For the same molecule, the molecule was called inactive in [3], in [6], in test [9], in test [13], in [15] and in [16].
For the molecule `BrCCBr`, the Potency result in test [1], in test [2], in test [4], in test [5], in [7] and in [8] was “inactive” each time. For the same molecule, the Potency result in test [10], in test [11], in test [12], in test [14], in [17] and in test [18] was “inactive” each time. The molecule was classed as inactive in [3], in [6], in test [19], in test [9], in test [13] and in test [15]. For the same molecule, the outcome in test [16] was inactive.
As to `c1ccc(OP(Oc2ccccc2)Oc2ccccc2)cc1`, the Potency result in [1], in test [2], in test [4], in test [5], in [7] and in test [8] was “inactive” throughout. Further, the Potency result in test [10], in test [11], in [12], in [14], in test [17] and in [18] was “inactive” in each case. Further, the outcome in test [3], in test [6], in test [9], in [13], in [15] and in test [16] was inactive.
For the molecule `CCOP(=S)(OCC)Oc1cnc2ccccc2n1`, the Potency entry in test [1], in [2], in test [4], in test [5], in [8] and in test [10] was “inactive” in each case. Moreover, the Potency entry in test [11], in test [12], in test [14], in test [17] and in test [18] was “inactive” throughout. Moreover, the molecule was classed as inactive in [3], in test [6], in test [9], in test [13], in [15] and in [16]. In addition, the Potency in [7] is 27.3 µM (active).

Values taken from PubChem BioAssay (Tox21).
